Laboratory results as given in PubChem BioAssay (Tox21).
Records with an inconclusive call do not appear. Active and inactive are the calls of the source. Unless noted, the call rests on the fitted dose curve.

Legend:
[1] = target: Peroxisome proliferator-activated receptor delta (Homo sapiens) (UniProt Q03181); experiment: qHTS assay to identify small molecule agonists of the peroxisome proliferator-activated receptor delta (PPARd) signaling pathway (AID 743212); further: on the % scale 0 is the no-effect control and ±100 the full control effect
Chain of Peroxisome proliferator-activated receptor delta (Homo sapiens) (Q03181 whole entry, looked up): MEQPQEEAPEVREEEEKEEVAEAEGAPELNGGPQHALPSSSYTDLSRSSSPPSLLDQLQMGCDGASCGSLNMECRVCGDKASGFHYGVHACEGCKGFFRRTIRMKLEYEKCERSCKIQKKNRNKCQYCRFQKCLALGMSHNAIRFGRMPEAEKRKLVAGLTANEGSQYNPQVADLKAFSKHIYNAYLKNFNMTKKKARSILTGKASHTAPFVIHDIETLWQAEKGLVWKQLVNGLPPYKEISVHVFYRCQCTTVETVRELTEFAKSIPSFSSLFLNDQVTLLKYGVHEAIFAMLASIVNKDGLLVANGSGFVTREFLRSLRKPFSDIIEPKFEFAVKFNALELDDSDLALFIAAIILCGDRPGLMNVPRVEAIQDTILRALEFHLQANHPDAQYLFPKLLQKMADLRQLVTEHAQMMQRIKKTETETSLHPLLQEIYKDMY
Procedure, shortened: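 Read-out: beta-lactamase FRET fluorescence after 2 h room-temperature incubation with LiveBLAzer B/G substrate. Cells were HEK293H carrying a UAS-bla reporter for PPARd, treated at 37 C with DMSO-dissolved compounds.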

[2] = qHTS assay to identify small molecule antagonists of the peroxisome proliferator-activated receptor delta (PPARd) signaling pathway - cell viability counter screen (AID 743213; active means well fitted curve in the direction sought with a large enough effect in the repeat runs; an effect the other way counts as inactive or inconclusive; further: on the % scale 0 is the no-effect control and ±100 the full control effect; nearly all actives have a fitted effect of over 50% in size)
Procedure, shortened: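 Agonist-stimulated (L165041, 300 nM final) HEK293H PPARd UAS-bla cells are exposed to compounds for 17 h at 37 C, and ATP-based luminescence (CellTiter-Glo) from the same wells reports cytotoxicity.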

[3] = target: Peroxisome proliferator-activated receptor delta (Homo sapiens) (UniProt Q03181); experiment: qHTS assay to identify small molecule antagonists of the peroxisome proliferator-activated receptor delta (PPARd) signaling pathway (AID 743215; active means well fitted inhibition curve with a large enough effect in the signal ratio in the repeat runs, not every such curve was filed as active; the % refers to the signal ratio; further: series mostly up to about 62 µM; on the % scale 0 is the no-effect control and ±100 the full control effect)
Procedure, shortened: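 Agonist L165041 (300 nM final) added with compound to PPARd-bla HEK293H UAS-bla reporter cells; 17 h incubation at 37 C. Read-out: LiveBLAzer FRET substrate, 2 h at room temperature, fluorescence intensity.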

[4] = qHTS assay to identify small molecule agonists of the farnesoid-X-receptor (FXR) signaling pathway - cell viability counter screen (AID 743218; active means well fitted curve in the direction sought with a large enough effect in the repeat runs; an effect the other way counts as inactive or inconclusive; further: on the % scale 0 is the no-effect control and ±100 the full control effect; nearly all actives have a fitted effect of over 45% in size)
Procedure, shortened: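 Viability counter screen in the same wells: CellTiter-Glo luminescence, 30 min room-temperature incubation, measured after the beta-lactamase read. Cells were GeneBLAzer FXR-UAS-bla HEK 293T, compound-treated 16 h at 37C.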

[5] = qHTS assay to identify small molecule antagonists of the farnesoid-X-receptor (FXR) signaling pathway - cell viability counter screen (AID 743221; active means well fitted cell-killing curve with a large enough effect in the repeat runs, not every such curve was filed as active; further: on the % scale 0 is the no-effect control and ±100 the full control effect; nearly all actives have a fitted effect of over 50% in size)
Procedure, shortened: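 Cytotoxicity is taken from ATP luminescence (CellTiter-Glo, 30 min, room temperature) in FXR-bla HEK 293T cells previously incubated 16 h at 37 C with compound and chenodeoxycholic acid at 50 uM final.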

[6] = target: Vitamin D3 receptor (Homo sapiens) (UniProt P11473); experiment: qHTS assay to identify small molecule agonists of the vitamin D receptor (VDR) signaling pathway (AID 743222); further: on the % scale 0 is the no-effect control and ±100 the full control effect
Chain of Vitamin D3 receptor (Homo sapiens) (P11473 whole entry, looked up): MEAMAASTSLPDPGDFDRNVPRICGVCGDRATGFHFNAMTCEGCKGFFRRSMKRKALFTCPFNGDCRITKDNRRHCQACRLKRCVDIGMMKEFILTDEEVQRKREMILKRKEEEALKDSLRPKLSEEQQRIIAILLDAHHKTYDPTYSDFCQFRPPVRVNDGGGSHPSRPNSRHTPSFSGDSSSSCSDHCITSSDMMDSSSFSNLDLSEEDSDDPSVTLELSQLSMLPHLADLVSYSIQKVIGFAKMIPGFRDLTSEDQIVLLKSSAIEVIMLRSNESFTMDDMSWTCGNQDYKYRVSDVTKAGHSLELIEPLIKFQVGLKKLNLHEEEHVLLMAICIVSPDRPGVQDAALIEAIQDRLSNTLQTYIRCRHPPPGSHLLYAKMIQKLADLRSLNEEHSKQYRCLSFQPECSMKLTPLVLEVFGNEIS
Procedure, shortened: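 Agonist mode, beta-lactamase reporter: fluorescence from LiveBLAzer B/G FRET substrate (2 h, room temperature) read after 16 h compound treatment at 37 C of VDR-bla cells, which were pre-incubated 4 h after seeding.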

[7] = target: Vitamin D3 receptor (Homo sapiens) (UniProt P11473); experiment: qHTS assay to identify small molecule antagonists of the vitamin D receptor (VDR) signaling pathway (AID 743223; active means well fitted inhibition curve with a large enough effect in the signal ratio in the repeat runs, not every such curve was filed as active; the % refers to the signal ratio; further: on the % scale 0 is the no-effect control and ±100 the full control effect)
Procedure, shortened: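 Quantitative HTS in VDR-bla reporter cells stimulated with 1alpha,25-dihydroxyvitamin D3, 3 nM final. Compound exposure 16 h, 37C, 5% CO2. Read-out: beta-lactamase FRET substrate fluorescence, 2 h RT.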

[8] = qHTS assay to identify small molecule antagonists of the vitamin D receptor (VDR) signaling pathway - cell viability counter screen (AID 743225; active means well fitted curve in the direction sought with a large enough effect in the repeat runs; an effect the other way counts as inactive or inconclusive; further: on the % scale 0 is the no-effect control and ±100 the full control effect; nearly all actives have a fitted effect of over 50% in size)
Procedure, shortened: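 Same-well multiplex: following 16 h treatment of HEK 293T cells carrying a UAS-driven beta-lactamase reporter with compound and agonist (3 nM final), and a 2 h FRET substrate step, CellTiter-Glo was added and luminescence read after 30 min.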

[9] = qHTS assay to identify small molecule agonists of the NFkB signaling pathway (AID 1159509; active means well fitted curve in the direction sought with a large enough effect in the signal ratio in the repeat runs, not every such curve was filed as active; the % refers to the signal ratio)
Procedure, shortened: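 Beta-lactamase reporter assay run in quantitative high-throughput format on an NF-kB-responsive ME-180 line, with 5 hr compound treatment and a FRET-based blue/green fluorescence readout.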

[10] = qHTS assay to identify small molecule agonists of the NFkB signaling pathway - cell viability counter screen (AID 1159515); further: series mostly up to about 61 µM; on the % scale 0 is the no-effect control and ±100 the full control effect; nearly all actives have a fitted effect of over 55% in size
Procedure, shortened: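 Read by CellTiter-Glo luminescence (30 min, room temperature) in the wells also used for the beta-lactamase FRET read. ME-180 NFkB-bla cells at 2,000 per well were plated overnight, then exposed to compound for 5 hr at 37 C.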

[11] = qHTS assay to identify small molecule agonists of the endoplasmic reticulum stress response signaling pathway - cell viability counter screen (AID 1159517);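 further: HeLa cells carrying an ER stress response element beta-lactamase reporter; series mostly up to about 61 µM; on the % scale 0 is the no-effect control and ±100 the full control effect; nearly all actives have a fitted effect of over 50% in size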
Procedure, shortened: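 Steps: seed 1,500 ESRE-bla HeLa cells per well; incubate overnight at 37 C, 5% CO2; add compounds in DMSO for 5 hr; run FRET substrate 2 hr RT; add CellTiter-Glo, wait 30 min, read luminescence.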

[12] = qHTS assay to identify small molecule antagonists of the retinoid-related orphan receptor gamma (ROR-gamma) signaling pathway - cell viability counter screen (AID 1159520; active means well fitted curve in the direction sought with a large enough effect in the repeat runs; an effect the other way counts as inactive or inconclusive)
Procedure, shortened: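 Tet-on ROR gamma CHO cells were given compounds for 2 hr, then doxycycline hyclate at 1 uM final, and incubated 16 hr at 37 C. Viability was measured as ATP content by CellTiter-Glo luminescence.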

[13] = target: Nuclear receptor ROR-gamma (Homo sapiens) (UniProt P51449); experiment: qHTS assay to identify small molecule antagonists of the retinoid-related orphan receptor gamma (ROR-gamma) signaling pathway (AID 1159521; active means well fitted curve in the direction sought with a large enough effect in the repeat runs; an effect the other way counts as inactive or inconclusive; further: nearly all actives have a fitted effect of over 50% in size; further: potency means the concentration at half of the fitted maximal effect)
Procedure, shortened: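 Inducible-expression reporter assay: doxycycline (1 uM final) switched on RORγ in CHO cells bearing a ROR response element-luciferase construct, with test compounds present from 2 h beforehand. Decreased luminescence after 16 h defined antagonist activity.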

[14] = qHTS assay to identify small molecule agonists of the AP-1 signaling pathway - cell viability counter screen (AID 1159525); further: nearly all actives have a fitted effect of over 55% in size
Procedure, shortened: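 Same-well cytotoxicity counter screen of the Tox21 10K library in ME-180 cells. The readout is ATP-dependent luminescence after 5 h compound treatment. Data are normalised to DMSO and tetra n-octyl ammonium bromide controls.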

[15] = qHTS assay to identify small molecule agonists of the AP-1 signaling pathway (AID 1159526); further: on the % scale 0 is the no-effect control and ±100 the full control effect
[16] = qHTS assay to identify small molecule agonists of the peroxisome proliferator-activated receptor delta (PPARd) signaling pathway - cell viability counter screen (AID 743211; active means well fitted curve in the direction sought with a large enough effect in the repeat runs; an effect the other way counts as inactive or inconclusive; further: on the % scale 0 is the no-effect control and ±100 the full control effect; nearly all actives have a fitted effect of over 55% in size)
Procedure, shortened: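 Tox21 library compounds, delivered in DMSO, were incubated 17 h with PPARd-bla HEK293H cells; cytotoxicity was taken from CellTiter-Glo luminescence read 30 min after reagent addition.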

[17] = target: Bile acid receptor (Homo sapiens) (UniProt Q96RI1); experiment: qHTS assay to identify small molecule antagonists of the farnesoid-X-receptor (FXR) signaling pathway (AID 743217; active means well fitted inhibition curve with a large enough effect in the signal ratio in the repeat runs, not every such curve was filed as active; the % refers to the signal ratio; further: potency means the concentration at half of the fitted maximal effect)
Chain of Bile acid receptor (Homo sapiens) (Q96RI1 whole entry, looked up): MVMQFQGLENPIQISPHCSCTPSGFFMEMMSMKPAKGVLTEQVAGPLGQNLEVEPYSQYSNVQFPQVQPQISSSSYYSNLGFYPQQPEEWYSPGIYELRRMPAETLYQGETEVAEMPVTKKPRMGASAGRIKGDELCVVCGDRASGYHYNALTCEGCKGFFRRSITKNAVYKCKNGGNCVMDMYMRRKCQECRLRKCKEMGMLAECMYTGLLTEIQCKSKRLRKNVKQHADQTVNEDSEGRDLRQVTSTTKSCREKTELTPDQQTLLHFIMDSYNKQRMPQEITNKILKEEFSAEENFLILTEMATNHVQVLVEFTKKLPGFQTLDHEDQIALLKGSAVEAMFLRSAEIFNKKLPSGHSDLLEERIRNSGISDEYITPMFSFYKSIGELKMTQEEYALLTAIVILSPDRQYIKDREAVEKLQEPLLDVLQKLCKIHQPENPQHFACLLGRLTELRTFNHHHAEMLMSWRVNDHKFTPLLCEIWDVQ
Procedure, shortened: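 Antagonist mode: chenodeoxycholic acid at 50 uM final stimulates a UAS-driven beta-lactamase reporter in HEK 293T FXR-bla cells during 16 h, 37C compound exposure. Read-out is FRET substrate fluorescence after 2 h at room temperature.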

[18] = target: Bile acid receptor (Homo sapiens) (UniProt Q96RI1); experiment: qHTS assay to identify small molecule agonists of the farnesoid-X-receptor (FXR) signaling pathway (AID 743220; active means well fitted activation curve with a large enough effect in the signal ratio in the repeat runs, not every such curve was filed as active; the % refers to the signal ratio; further: on the % scale 0 is the no-effect control and ±100 the full control effect)
Procedure, shortened: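 FXR-UAS-bla HEK 293T cells carrying a UAS-driven beta-lactamase reporter were plated for 5 h at 37C/5% CO2, then exposed to DMSO-dissolved Tox21 10K compounds for 16 h at 37C. A LiveBLAzer B/G FRET substrate was loaded for 2 h at room temperature before fluorescence reading.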

[19] = qHTS assay to identify small molecule agonists of the vitamin D receptor (VDR) signaling pathway - cell viability counter screen (AID 743224; active means well fitted curve in the direction sought with a large enough effect in the repeat runs; an effect the other way counts as inactive or inconclusive)
Procedure, shortened: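 Counter screen run in the same wells as the VDR-bla reporter assay: CellTiter-Glo luminescence, 30 min at room temperature, after 16 h compound treatment at 37C of cells pre-plated for 4 h.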

CC1(C)CON(Cc2ccccc2Cl)C1=O
inactive: outcome [1] | outcome [2] | outcome [3] | Potency [4] | outcome [5] | outcome [6] | outcome [7] | outcome [8] | outcome [9] | outcome [10] | Potency [11] | Potency [12] | Potency [13] | Potency [14] | outcome [15]

CC(C)(C)NCC(O)c1cc(Cl)c(N)c(Cl)c1 (configuration not stated)
inactive: Potency [16] | outcome [1] | Potency [17] | Potency [4] | outcome [18] | outcome [5] | outcome [6] | outcome [7] | Potency [19] | outcome [8] | outcome [9] | outcome [10] | Potency [11] | Potency [14] | outcome [15]

Cc1ccccc1CO[C@@H]1C[C@@]2(C(C)C)CC[C@]1(C)O2
inactive: Potency [16] | outcome [1] | outcome [2] | outcome [3] | outcome [5] | outcome [6] | outcome [7] | Potency [19] | outcome [8] | outcome [9] | outcome [10] | Potency [11] | Potency [12] | Potency [14] | outcome [15]

CC1=NNC(=O)N(/N=C/c2cccnc2)C1
inactive: Potency [16] | outcome [1] | outcome [2] | outcome [3] | outcome [5] | outcome [6] | outcome [7] | outcome [8] | outcome [9] | outcome [10] | Potency [11] | Potency [13] | Potency [14] | outcome [15]

C(CCOCC1CO1)COCC1CO1 (configuration not stated)
inactive: Potency [16] | outcome [1] | outcome [2] | outcome [3] | Potency [17] | outcome [18] | outcome [5] | outcome [6] | outcome [8] | outcome [9] | outcome [10] | Potency [11] | Potency [12] | Potency [13] | Potency [14] | outcome [15]

O=[N+]([O-])c1cccc(O)c1
inactive: Potency [16] | outcome [1] | outcome [2] | outcome [3] | Potency [17] | Potency [4] | outcome [18] | outcome [5] | outcome [6] | outcome [7] | Potency [19] | outcome [9] | outcome [10] | Potency [11] | Potency [13] | outcome [15]

O=C1CN=C(c2ccccc2)c2cc([N+](=O)[O-])ccc2N1
inactive: Potency [16] | outcome [1] | outcome [2] | outcome [3] | Potency [4] | outcome [5] | outcome [6] | outcome [7] | Potency [19] | outcome [9] | outcome [10] | Potency [11] | Potency [12] | Potency [13] | Potency [14] | outcome [15]

O=C1c2ccccc2C(=O)c2ccccc21
inactive: outcome [1] | outcome [2] | outcome [3] | Potency [4] | outcome [5] | outcome [6] | outcome [7] | outcome [8] | outcome [9] | outcome [10] | Potency [11] | activity, negative = cytotoxicity [12] -0.509% [at 19 µM] | activity change, negative = inhibition [13] 99.4% [at 19 µM] | activation [15] 11.5% [at 15.8 µM]

O=C(CCCN1CCC(n2c(=O)[nH]c3ccccc32)CC1)c1ccc(F)cc1
inactive: Potency [16] | outcome [2] | Potency [4] | outcome [5] | outcome [6] | Potency [19] | outcome [9] | outcome [10] | Potency [11] | Potency [12] | Potency [13] | Potency [14] | outcome [15]

CC(CCc1ccccc1)NC(C)C(O)c1ccc(O)cc1 (configuration not stated)
inactive: outcome [1] | outcome [2] | outcome [5] | outcome [6] | Potency [19] | outcome [8] | outcome [9] | outcome [10] | Potency [11] | Potency [12] | Potency [13] | Potency [14]

COC(C)(C)C
inactive: Potency [16] | outcome [1] | Potency [4] | outcome [5] | outcome [6] | outcome [7] | outcome [9] | outcome [10] | Potency [11] | Potency [12] | Potency [14] | outcome [15]

CC(N)=S
inactive: Potency [16] | outcome [1] | outcome [2] | outcome [3] | Potency [17] | Potency [4] | outcome [18] | outcome [5] | outcome [6] | outcome [7] | Potency [19] | outcome [9] | outcome [10] | Potency [11] | Potency [13] | Potency [14] | outcome [15]

CCc1cc2c(s1)-n1c(C)nnc1CN=C2c1ccccc1Cl
inactive: Potency [16] | outcome [1] | outcome [2] | outcome [3] | Potency [17] | Potency [4] | outcome [5] | outcome [6] | outcome [7] | Potency [19] | outcome [8] | outcome [9] | outcome [10] | Potency [11] | Potency [12] | Potency [13] | Potency [14] | outcome [15]

O=C(Nc1ccccc1)N(Cc1ccc(Cl)cc1)C1CCCC1
inactive: Potency [16] | outcome [1] | outcome [2] | outcome [18] | outcome [5] | outcome [8] | outcome [9] | outcome [10] | Potency [11] | Potency [12] | Potency [14] | outcome [15]
active: Potency [17] 54.9 µM | Potency [13] 61.1 µM

CC(C)COP(=O)(OCC(C)C)OCC(C)C
inactive: outcome [1] | outcome [2] | outcome [3] | Potency [17] | Potency [4] | outcome [18] | outcome [5] | outcome [6] | outcome [8] | outcome [9] | outcome [10] | Potency [11] | Potency [12] | Potency [13] | Potency [14] | outcome [15]

CC1CN1P(=O)(N1CC1C)N1CC1C (configuration not stated)
inactive: Potency [16] | outcome [2] | Potency [4] | outcome [5] | outcome [6] | outcome [7] | Potency [19] | outcome [8] | outcome [9] | outcome [10] | Potency [11] | Potency [12] | Potency [13] | Potency [14]
